Where “and” joins values, the source holds several entries; their conditions need not be identical. Equal entries are not always repeated. Among all 5,500 compounds or so, about 2,000 (36%) were called active. Not shown: some 18% with an inconclusive outcome. No stated cut-off is given here; in the data, active means normalized growth mostly below about 0.91 (no sharp cut-off); inconclusive means no clear call, values can overlap the other calls; inactive means mostly above about 0.92. The list shows a part of the results.
Experiment: chemical genetic growth profiling, strain panel (AID 1159580);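 further: tested at 20 µM; growth read once vehicle control cultures reached saturation at 30 °C; 1 = growth at the plate median or of vehicle wells; lower values mean less growth of the strain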
Details: growth OD

Measured: normalized growth

CC(C)=CCCC1(C)C=Cc2c(O)c3c(c(CC=C(C)C)c2O1)OC12C(CC4CC1C(C)(C)OC2(C/C=C(/C)C(=O)O)C4O)C3=O (configuration not stated)
inactive: S. cerevisiae deletion strains, locus YAL013W, strain DEP1, hits give low values 1.01 | S. cerevisiae deletion strains, locus YBR021W, strain FUR4, hits give low values 1.07 | S. cerevisiae deletion strains, locus YBR229C, strain ROT2, hits give low values 0.959 | S. cerevisiae deletion strains, locus YCL029C, strain bik1, hits give low values 0.994 | S. cerevisiae deletion strains, locus YDL035C, strain GPR1, hits give low values 0.961 | S. cerevisiae deletion strains, locus YDL074C, strain BRE1, hits give low values 1.01 | S. cerevisiae deletion strains, locus YDL101C, strain DUN1, hits give low values 0.978 | S. cerevisiae deletion strains, locus YDL185W, strain tfp1, hits give low values 0.997 | S. cerevisiae deletion strains, locus YDL192W, strain arf1, hits give low values 0.947 | S. cerevisiae deletion strains, locus YDR101C, strain arx1, hits give low values 0.96 | S. cerevisiae deletion strains, locus YDR162C, strain NBP2, hits give low values 0.851 | S. cerevisiae deletion strains, locus YDR318W, strain mcm21, hits give low values 0.988 | S. cerevisiae deletion strains, locus YDR388W, hits give low values 0.99 | S. cerevisiae deletion strains, locus YDR502C, strain sam2, hits give low values 1.02 | S. cerevisiae deletion strains, locus YEL061C, strain CIN8, hits give low values 0.989 | S. cerevisiae deletion strains, locus YER110C, hits give low values 0.981 | S. cerevisiae deletion strains, locus YER155C, strain BEM2, hits give low values 1.04 | S. cerevisiae deletion strains, locus YER167W, strain BCK2, hits give low values 1.01 | S. cerevisiae deletion strains, locus YGL078C, strain dbp3, hits give low values 1.01 | S. cerevisiae deletion strains, locus YGL086W, strain mad1, hits give low values 0.993 | S. cerevisiae deletion strains, locus YGL248W, strain PDE1, hits give low values 0.994 | S. cerevisiae deletion strains, locus YGR135W, strain pre9, hits give low values 1.06 | S. cerevisiae deletion strains, locus YGR229C, strain SMI1, hits give low values 0.988 | S. cerevisiae deletion strains, locus YGR252W, strain gcn5, hits give low values 1.17 | S. cerevisiae deletion strains, locus YHR030C, strain SLT2, hits give low values 1.01 and 0.984 | S. cerevisiae deletion strains, locus YHR079C, strain IRE1 (second series), hits give low values 0.981 | S. cerevisiae deletion strains, locus YHR079C, strain IRE1, hits give low values 0.985 | S. cerevisiae deletion strains, locus YHR094C, strain hxt1, hits give low values 1 | S. cerevisiae deletion strains, locus YHR129C, strain ARP1, hits give low values 1.02 | S. cerevisiae deletion strains, locus YHR200W, strain rpn10, hits give low values 1.01 | S. cerevisiae deletion strains, locus YIL066C, strain RNR3, hits give low values 0.97 | S. cerevisiae deletion strains, locus YIL073C, strain SPO22, hits give low values 1.07 | S. cerevisiae deletion strains, locus YIL125W, strain kgd1, hits give low values 0.992 | S. cerevisiae deletion strains, locus YIR030C, strain dcg1, hits give low values 0.997 | S. cerevisiae deletion strains, locus YJL095W, strain BCK1, hits give low values 0.884 and 1.01 | S. cerevisiae deletion strains, locus YJL134W, strain LCB3, hits give low values 0.993 | S. cerevisiae deletion strains, locus YJL168C, strain set2, hits give low values 0.995 | S. cerevisiae deletion strains, locus YJL187C, strain SWE1 (second series), hits give low values 0.972 | S. cerevisiae deletion strains, locus YJR066W, strain TOR1, hits give low values 0.935 | S. cerevisiae deletion strains, locus YKL009W, strain mrt4, hits give low values 1.02 | S. cerevisiae deletion strains, locus YKL068W, hits give low values 0.996 | S. cerevisiae deletion strains, locus YKL085W, strain MDH1 (second series), hits give low values 1.02 | S. cerevisiae deletion strains, locus YKL085W, strain MDH1, hits give low values 1.02 | S. cerevisiae deletion strains, locus YKL190W, strain CNB1, hits give low values 0.988 | S. cerevisiae deletion strains, locus YKR001C, strain vps1, hits give low values 0.961 | S. cerevisiae deletion strains, locus YLR039C, strain RIC1, hits give low values 0.774 | S. cerevisiae deletion strains, locus YLR058C, strain SHM2, hits give low values 0.98 | S. cerevisiae deletion strains, locus YLR102C, strain apc9, hits give low values 1.01 | S. cerevisiae deletion strains, locus YLR113W, strain HOG1, hits give low values 0.92 | S. cerevisiae deletion strains, locus YLR268W, strain sec22, hits give low values 0.93 | S. cerevisiae deletion strains, locus YLR330W, strain CHS5, hits give low values 1.01 | S. cerevisiae deletion strains, locus YLR342W, strain FKS1 (second series), hits give low values 0.96 | S. cerevisiae deletion strains, locus YLR371W, strain rom2, hits give low values 1.03 | S. cerevisiae deletion strains, locus YLR418C, strain cdc73, hits give low values 0.936 | S. cerevisiae deletion strains, locus YML016C, strain PPZ1, hits give low values 0.987 | S. cerevisiae deletion strains, locus YML032C, strain rad52, hits give low values 0.978 | S. cerevisiae deletion strains, locus YML124C, strain tub3, hits give low values 1.01 | S. cerevisiae deletion strains, locus YMR078C, strain ctf18, hits give low values 0.997 | S. cerevisiae deletion strains, locus YMR223W, strain ubp8, hits give low values 0.991 | S. cerevisiae deletion strains, locus YMR307W, strain GAS1, hits give low values 0.95 | S. cerevisiae deletion strains, locus YNL067W, strain RPL9B, hits give low values 0.996 | S. cerevisiae deletion strains, locus YNL128W, strain TEP1, hits give low values 0.967 | S. cerevisiae deletion strains, locus YNL153C, strain GIM3, hits give low values 1.04 | S. cerevisiae deletion strains, locus YNL183C, strain NPR1, hits give low values 0.936 | S. cerevisiae deletion strains, locus YNL233W, strain BNI4, hits give low values 1.06 | S. cerevisiae deletion strains, locus YNL250W, strain rad50, hits give low values 0.993 | S. cerevisiae deletion strains, locus YNL271C, strain bni1, hits give low values 0.99 | S. cerevisiae deletion strains, locus YNL298W, strain CLA4, hits give low values 0.986 | S. cerevisiae deletion strains, locus YNL307C, strain MCK1, hits give low values 0.942 | S. cerevisiae deletion strains, locus YNL322C, strain KRE1, hits give low values 1 | S. cerevisiae deletion strains, locus YNR052C, strain pop2, hits give low values 1 | S. cerevisiae deletion strains, locus YOL012C, strain htz1 1.58 | S. cerevisiae deletion strains, locus YOL147C, strain pex11, hits give low values 1 | S. cerevisiae deletion strains, locus YOR061W, strain CKA2, hits give low values 0.967 | S. cerevisiae deletion strains, locus YOR069W, strain VPS5, hits give low values 0.988 | S. cerevisiae deletion strains, locus YOR136W, strain idh2, hits give low values 1.01 | S. cerevisiae deletion strains, locus YOR144C, strain elg1, hits give low values 1 | S. cerevisiae deletion strains, locus YOR184W, strain ser1, hits give low values 0.903 | S. cerevisiae deletion strains, locus YOR231W, strain MKK1, hits give low values 0.963 | S. cerevisiae deletion strains, locus YOR316C, strain cot1, hits give low values 0.994 | S. cerevisiae deletion strains, locus YPL256C, strain CLN2, hits give low values 0.957 | S. cerevisiae deletion strains, locus YPR119W, strain clb2, hits give low values 0.994 | S. cerevisiae deletion strains, locus YPR141C, strain kar3, hits give low values 0.991 | S. cerevisiae deletion strains, locus YPR163C, strain tif3, hits give low values 0.967 | S. cerevisiae deletion strains, locus YPR167C, strain met16, hits give low values 1.02 | S. cerevisiae deletion strains, strain wtn01, hits give low values 0.972 | S. cerevisiae strains, strain wild type, hits give low values 0.968
